Screens: PubChem BioAssay, National Center for Advancing Translational Sciences (NCATS)
Gal4-VP16 FLuc – counter-screen for ROR gamma inhibitors: Gal4-VP16 reporter. actives 3.5% (n = 310,000). Drosophila S2 Gal4-VP16 UAS-luciferase, luminescence, 20 h. Potency, µM (top dose mostly 53.6 µM), hits mostly inhibitors;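 note: Gal4-VP16 expression switched on by copper sulfate through the metallothionein promoter; nearly all actives have a fitted effect of over 50% in size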
p53 reactivation – re-activators of mutant p53 | H1299 p53-A138V BP100-luciferase reporter, luminescence, 24 h | Potency, µM (top dose mostly 92.2 µM), most hits filed as activators | actives 0.063% (n = 320,000); note: nearly all actives have a fitted effect of over 45% in size
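p53-null H1299 cells stably carrying temperature-sensitive p53-A138V and a BP100-luciferase reporter were pinned with compounds (4-point, 1:5 series) and held 24 hrs at 37 deg C. Luminescence was read 10 min after detection reagent.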
CtBP-E1A blk – CtBP/E1A binding inhibition. AlphaScreen GST-E1A/His-CtBP binding, 1536-well; stronger effect = lower value. activity change, % (test concentration not listed). actives 0.49% (n = 340,000); in the data active = activity change below about -65%; inconclusive = mostly about -30% to -63%
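Protein mix (5X: 125 nM each GST-E1A, His-CtBP) was incubated with pinned compound 2 h at 37 deg C in dark, in 50 mM Tris pH 8.0 buffer with 300 mM NaCl. Glutathione donor and nickel acceptor beads followed; AlphaScreen signal read after 1 h.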
RORgamma inh – inhibitors of mouse ROR gamma transcriptional activity. P51450. Drosophila S2 Gal4-RORgamma UAS-luciferase reporter, 20 h. Potency, µM (doses to about 53.6 µM), hits mostly inhibitors. actives 5.4% (n = 310,000). AID 2551; note: nearly all actives have a fitted effect of over 60% in size
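Read-out: Photinus luciferase luminescence; inhibitors lower reporter signal. Insect Schneider cells with Gal4-ROR gamma fusion under metallothionein promoter, UAS reporter; 700 uM final copper sulfate induction, 20 hr, ambient temperature.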
Six1-Eya2 blk – blocks human Six1 binding to Eya2. AID 651725. Q15475+O00167. AlphaScreen GST-Six1/His-Eya2 binding, biochemical; stronger effect = lower value. activity change, % (no concentration beside the values). actives 0.56% (n = 360,000); in the data active = activity change below about -65%; inconclusive = mostly about -30% to -63%
Target sequence (O00167 whole entry, looked up): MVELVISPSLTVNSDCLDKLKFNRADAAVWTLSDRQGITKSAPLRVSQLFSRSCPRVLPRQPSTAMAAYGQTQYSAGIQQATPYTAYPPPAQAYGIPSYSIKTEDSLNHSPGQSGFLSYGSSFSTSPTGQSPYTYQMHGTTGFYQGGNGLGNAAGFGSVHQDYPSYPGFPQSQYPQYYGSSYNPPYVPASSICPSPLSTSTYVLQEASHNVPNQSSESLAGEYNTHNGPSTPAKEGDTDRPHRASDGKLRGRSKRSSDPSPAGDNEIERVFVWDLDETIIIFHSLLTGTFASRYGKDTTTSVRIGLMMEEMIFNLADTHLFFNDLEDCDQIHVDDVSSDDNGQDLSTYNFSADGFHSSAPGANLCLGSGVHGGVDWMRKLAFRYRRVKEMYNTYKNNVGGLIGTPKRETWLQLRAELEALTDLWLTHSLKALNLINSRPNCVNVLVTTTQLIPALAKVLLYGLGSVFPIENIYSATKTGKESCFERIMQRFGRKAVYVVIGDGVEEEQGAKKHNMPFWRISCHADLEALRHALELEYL
Target sequence (Q15475 whole entry, looked up): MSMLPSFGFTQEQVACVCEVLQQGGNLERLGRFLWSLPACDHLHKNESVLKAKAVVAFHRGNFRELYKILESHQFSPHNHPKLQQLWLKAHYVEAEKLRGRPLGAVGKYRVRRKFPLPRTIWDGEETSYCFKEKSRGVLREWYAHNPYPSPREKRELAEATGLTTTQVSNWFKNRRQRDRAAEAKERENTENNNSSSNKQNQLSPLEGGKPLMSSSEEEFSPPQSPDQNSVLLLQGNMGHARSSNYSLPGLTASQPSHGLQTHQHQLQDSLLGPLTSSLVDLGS
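AlphaScreen luminescence read after one hour at 37 °C in darkness. Pin-transferred compounds met GST-Six1 and His-Eya2 protein (5X stock 250 nM/500 nM) plus glutathione donor and Ni-chelate acceptor beads (5X, 50 ug/mL).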
Hits are given with their value; – = inactive; ? = inconclusive; · = not tested or not shown; [ ] = another dose, or the depositor's remark. This is a sample that favours compounds with a hit; in the whole collection about 5.4% have one here. Unless noted, calls come from the whole dose curve; as a rule, active = well fitted curve in the direction sought with a large enough effect; inconclusive = small, poorly fitted or top-dose-only effect, or another doubt; inactive = no such curve, though single readings can be large; an effect the other way counts as inactive or inconclusive.

SMILES | Gal4-VP16 FLuc | p53 reactivation | CtBP-E1A blk | RORgamma inh | Six1-Eya2 blk
CCc1ccccc1NC(=O)CNC(=O)CSC(=S)N1CCCC1 | · | – | – | · | –
C/C(=N\NC(=O)c1ccncc1)c1cccc(NC(=O)c2ccc(C(C)(C)C)cc2)c1 | 4µM | – | – | 4.5µM | –
Nc1cccc2c(=O)[nH]ccc12 | – | · | · | – | ·
O=C(CN1C(=O)NC2NC(=O)NC21)N/N=C/c1ccccc1O (stereo not drawn) | – | – | -89.8 | – | -90.5
O=C(N/N=C/c1ccccc1O)c1cccc(C(F)(F)F)c1 | 2µM | ? | -81.4 | 1µM | -78.9
COc1cc(C2C(C#N)=C(C)NC(C)=C2C#N)cc(OC)c1OC | – | – | – | – | –
Fc1ccc(NC(=S)NCc2cccs2)cc1 | 28µM | – | – | 11µM | –
CCOC(=O)C1=C[C@@H](C(=O)OCC)[C@@H]2C3=C(C(=O)C2(C)C)[C@H](c2ccccc2)[C@@H]2C(=O)N(c4ccccc4)C(=O)[C@@H]2[C@@H]3C1 | – | · | · | – | ·
Cc1cc(C)c(NC(=S)N(C)C)cc1C | – | – | · | 7.94µM | –
Cc1ccc(NC(=O)CN(C)S(=O)(=O)c2cccs2)cc1F | – | – | – | ? | –
Cc1cccc(NC(=S)NCCc2ccccn2)c1 | ? | – | – | ? | –
CCc1nnc(NC(=O)CSc2nnc(-c3ccccc3NC(=O)c3ccccc3)o2)s1 | 3.5µM | – | – | 2.2µM | –
Cc1cccc(N2CC(C(=O)Nc3nnc(SCc4cccnc4)s3)CC2=O)c1 (stereo not drawn) | – | – | – | – | –
O=C(NCCc1cccs1)c1ccc(Cl)c(Cl)c1 | – | – | – | – | –
CC(=O)c1sc(Nc2nc3cc4c(cc3s2)OCO4)nc1C | – | – | – | 5.01µM | –
COc1ccc(Cc2nnc(Nc3ccc(Cl)cc3)[nH]c2=O)cc1 | – | – | – | – | –
CC(C)=CCC/C(C)=C/CO/N=C1/C[C@@H](O)[C@@H](O)[C@@H]2[C@@H]3C(=O)N([C@@H](C)c4ccccc4)C(=O)[C@H]3CC[C@H]12 | –[10 µM] | · | · | –[10 µM] | ·
COc1cc(/C=N/NC(=O)c2cc(-c3cccn3C)n[nH]2)cc(OC)c1OC | – | – | -75 | ? | -67
c1ccc(CNc2ncnc3sccc23)cc1 | 18µM | – | · | – | –
CC(C)C(C)(C#N)NC(=O)CSc1nc2scc(-c3ccc(F)cc3)c2c(=O)n1Cc1ccccc1 (stereo not drawn) | ? | – | – | 18µM | –
O=C(COc1cccc2ccccc12)NNC(=O)Nc1ccccc1 | – | – | – | – | –
CCCCn1c(=N)n(CC(=O)C(C)(C)C)c2ccccc21 | ? | – | – | 5µM | –
O=[N+]([O-])c1cc2c(cc1/C=N/n1c(-c3ccccc3)n[nH]c1=S)OCO2 | ? | – | ? | 5.62µM | –
O=C(NNC(=O)c1ccccc1OCc1ccccc1)c1ccccc1F | – | ? | – | – | –
CCOC(=O)c1nc(S(C)(=O)=O)ncc1Cl | 5.01µM | – | – | 3.98µM | –
SMILES | Gal4-VP16 FLuc | p53 reactivation | CtBP-E1A blk | RORgamma inh | Six1-Eya2 blk
COc1ccccc1CNS(=O)(=O)CCNCc1ccco1 | · | · | – | · | –
S=C(Nc1ccc(Cl)cc1)NC1CCN(Cc2ccccc2)CC1 | ? | – | – | 18µM | –
COc1ccc(N/C=C/c2nc(SC)nnc2C)cc1 | – | – | -85 | – | -72
Cn1c(CCc2nc3ccccc3[nH]2)nnc1SCC#N | ? | – | – | 14µM | –
CCc1ccc(CN(C)C(=O)c2cc(COc3ccc(OC)cc3Cl)on2)nc1 | – | – | – | – | –
CC1CCc2nc(NC(=O)c3ccco3)sc2C1 (stereo not drawn) | 3.98µM | – | – | 2.51µM | –
C=CCOC(=O)CSCC(NC(=O)OC(C)(C)C)C(=O)OCC (stereo not drawn) | 11µM | – | – | 8.9µM | –
N#C/C(=C(/O)c1ccc(Cl)cc1)c1nc2ccccc2[nH]1 | – | – | – | – | –
CC(C)C[C@H](NC(=O)c1nc[nH]c1C(=O)N(C)Cc1ccccc1)C(=O)OC(C)(C)C | – | – | · | – | –
CCN(CC(=O)Nc1c(F)cccc1F)C(=O)c1ccc(C)c(S(=O)(=O)N2CCCCC2)c1 | · | – | – | · | –
CNC(=S)N(CCc1c(C)[nH]c2ccc(Cl)cc12)Cc1cccs1 | – | – | · | ? | ·
Cc1cc(C(=O)Nc2nc3c(s2)CCCC3)cs1 | 6.3µM | ? | – | ? | –
Cc1nc2cnc(N(C)C)nc2n(-c2ccccc2)c1=O | – | · | · | – | ·
C=CCC(Nc1ccco1)c1ccccc1 (stereo not drawn) | 18µM | – | – | – | –
COc1cc(C(=O)O[C@H]2CC(C)=CC[C@@]3(C)CC[C@@](O)(C(C)C)[C@H]23)ccc1O | ? | – | · | – | –
O=C(NC1=NCCS1)c1cc(-c2cccnc2)nc2ccccc12 | – | – | – | 11µM | –
Cc1ccccc1-n1c(-c2ccc(=O)[nH]n2)n[nH]c1=S | – | – | – | – | –
COc1ccc(/C=C/C(=O)Nc2ccccc2)cc1OC | – | – | – | – | –
Cc1cc(-c2nnc(SCC(=O)Nc3nc(-c4ccccc4)cs3)o2)no1 | – | – | – | 14.1µM | –
CCn1c(-c2cc(-c3ccccc3OC)nc3ccccc23)n[nH]c1=S | – | – | – | 7.9µM | –
O=C(O)c1cc(N/N=C/c2ccc(N3CCOCC3)cc2)ccc1Cl | ? | – | · | 7.1µM | –
CCN(CC)CCOCCOC(=O)C(CC)(CC)c1ccccc1 (tested in a mixture with another compound) | – | · | · | –[10 µM] | ·
O=C(N/N=C/c1sc(N2CCOCC2)nc1-c1ccccc1)c1ccccc1F | – | – | – | – | –
O=C(CCCl)Nc1nnc(SCC(=O)NC2CCCC2)s1 | 2µM | – | – | – | –
NC(CCc1ccccc1)c1csc(Nc2ccccn2)n1 (stereo not drawn) | · | · | -83 | · | -73
SMILES | Gal4-VP16 FLuc | p53 reactivation | CtBP-E1A blk | RORgamma inh | Six1-Eya2 blk
Cc1cc(NC(=O)c2cc3cccc([N+](=O)[O-])c3[nH]2)ccc1F | – | – | – | – | –
O=C(COc1ccccc1Cl)NCCNC(=O)c1cnccn1 | – | – | – | – | –
CNC[C@@H]1Oc2cc(Br)ccc2S(=O)(=O)N([C@@H](C)CO)C[C@@H]1C | · | · | – | · | –
CS(=O)(=O)c1nc(-c2ccco2)cc(C(F)(F)F)n1 | 2.8µM | – | · | 2.5µM | ·
O=C(c1ccccc1)c1ccc(Oc2ccc([N+](=O)[O-])cc2[N+](=O)[O-])cc1 | · | · | – | · | –
COC(=O)C1=C(C(=O)OC)SC2(S1)C(C(=O)OC)=C(C(=O)OC)SC1=C2c2cc(C)cc(C)c2NC1(C)C | – | · | – | 12.6µM | –
O=C(CCCn1c(=S)[nH]c2cc3c(cc2c1=O)OCO3)N1CCN(c2ccc(F)cc2)CC1 | ? | – | – | 7.9µM | –
O=C(Nc1cccc([N+](=O)[O-])c1)c1ccc2ccccc2c1O | 2.8µM | ? | – | – | –
Cc1cc(NC(=O)c2cc(-c3cccs3)nc3ccccc23)no1 | – | – | – | – | –
Cc1ccccc1C(=O)NNC(=S)NC(=O)c1ccc(Cl)cc1Cl | – | – | – | ? | –
